What all share (assay): NCI-60 one-dose screen, 48 h (100 = growth as untreated, 0 = no growth, -100 = all killed)
Assay [1] concerns HCT-15 colon. The settings on record: 10 µM unless noted.
Assay [2] concerns SNB-75 CNS. The settings on record: 10 µM unless noted.
Assay [3] deals with SNB-19 CNS. The settings on record: 10 µM unless noted.
Assay [4] has as its system U251 CNS. The settings on record: 10 µM unless noted.
Assay [5] concerns PC-3 prostate. The settings on record: 10 µM unless noted.
The subject of assay [6] is SK-MEL-5 melanoma. The settings on record: 10 µM unless noted.
Assay [7] has as its system UACC-62 melanoma. The settings on record: 10 µM unless noted.
The subject of assay [8] is LOX IMVI melanoma. The settings on record: 10 µM unless noted.
In assay [9] the test system is SK-MEL-28 melanoma. The settings on record: 10 µM unless noted.
Assay [10] has as its system EKVX NSCLC. The settings on record: 10 µM unless noted.
Assay [11] deals with SN12C renal. The settings on record: 10 µM unless noted.
Assay [12] concerns UO-31 renal. The settings on record: 10 µM unless noted.
The subject of assay [13] is TK-10 renal. The settings on record: 10 µM unless noted.
Assay [14] concerns ACHN renal. The settings on record: 10 µM unless noted.
The subject of assay [15] is CAKI-1 renal. The settings on record: 10 µM unless noted.
Assay [16] relates to A498 renal. The settings on record: 10 µM unless noted.
Assay [17] deals with CCRF-CEM leukemia. The settings on record: 10 µM unless noted.
Assay [18] deals with MOLT-4 leukemia. The settings on record: 10 µM unless noted.
For assay [19], the system named is SK-MEL-2 melanoma. The settings on record: 10 µM.

Compounds without any hit were thinned out: in the full panel of roughly 83,000, 20% have a hit.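 Single-concentration screen, 48 h exposure, 96-well plates. Endpoint: percent growth. Below 10 = active.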 Values without a mark were called inactive. The source made the active and inactive calls.

For `O=C1OCC2=C1C(c1cccc(F)c1)c1cc3c(cc1N2CCO)OCCO3` (configuration not stated), the growth in assay [1] was 9.75% (active); in assay [2] it was 27.3%; in assay [3] it was 18.6%; in [4] it was 17.8%; in assay [5], 24.8%; in assay [6] it was 8.33% (active). Besides, the growth in assay [7] was 33%; in assay [8], 31.4%; in assay [9], 44.8%; in [10] it was 37.5%; in assay [11] it was 31%; in assay [12] it was 42.1%. The growth in [13] is 57.7%; in [14], 23.9%; in [15], 31.8%; in assay [16], 13.4%; in assay [17], 7.52% (active); in assay [18], 7.49% (active).
Consider `Cc1nn(-c2nc3ccccc3[nH]2)c2c1C(c1ccc(O)cc1)CC(=O)N2` (configuration not stated), for which the growth was 70.6% in assay [1]; 27.8% in assay [2]; 84.1% in [3]; 76.4% in assay [4]; 77.7% in assay [5]; 85.3% in assay [6]. Besides, the growth in assay [7] was 84.9%; in assay [8], 85.2%; in assay [9] it was 80.4%; in assay [19], 51%; in [10], 109%; in [11], 101%. In addition, the growth is 69.3% in [12]; 86.9% in [13]; 97% in assay [14]; 89.9% in assay [15]; 17.7% in assay [17].
With `COc1cccc2cc(-c3nc(C4CCC(C(=O)O)CC4)n4ncnc(N)c34)[nH]c12` (configuration not stated), the growth in assay [1] is 16.4%; in [2], -43.1% (active); in [3] it was 15.7%; in assay [4], 9.1% (active); in assay [5] it was 13.3%; in assay [6] it was -28.7% (active). Moreover, the growth in assay [7] is -32.2% (active); in assay [8], -4.84% (active); in assay [9] it was -9.6% (active); in [10] it was 11.6%; in assay [11] it was 14%; in [12], -12.4% (active). In addition, the growth in assay [13] was -22.3% (active); in [14] it was 4.68% (active); in assay [15], -22.7% (active); in assay [16] it was -50.6% (active); in assay [17] it was 9.93% (active); in assay [18], 15.2%.
As for `COc1cc2ncnc(Nc3cccc(Cl)c3F)c2cc1OC(=O)N1CCN(C)C[C@H]1C`, the growth in assay [1] was 75.1%; in assay [2] it was 71%; in assay [3], 83.4%; in [4], 75.8%; in [5], 64.4%; in assay [6] it was 81.3%. Besides, the growth in assay [7] is 77.3%; in assay [8] it was 79.6%; in [9], 87.3%; in assay [10], 57.8%; in [11] it was 50.1%; in assay [12] it was 41.6%. In addition, the growth in assay [13] is 28.1%; in [14] it was 19.5%; in assay [15] it was 43.2%; in [16], 82.8%; in [17], 74.7%; in [18], 67.7%.
With `CO/C=C/C(=O)c1cc2cnc3c(=N)cc(NC(=O)C(C)C)c([nH]1)c23`, the growth in assay [1] is -26.8% (active); in assay [2], -11.8% (active); in assay [3], -29.8% (active); in [4], -74.3% (active); in assay [5], -21.6% (active); in [6], -96.9% (active). The growth in assay [7] was -53.8% (active); in assay [8], -73.9% (active); in [9], -44.8% (active); in assay [19], -65.6% (active); in assay [10], -36.4% (active); in assay [11], 1.75% (active). The growth is -47.2% (active) in assay [13]; -1.54% (active) in [14]; -46.1% (active) in assay [16]; 0.169% (active) in [17]; -38.7% (active) in assay [18].
As to `COc1ccc(Cc2cc(-c3ccccc3C)n[nH]c2=O)cc1`, the growth in [1] was 107%; in [2], 72.7%; in [3], 87.1%; in assay [4], 100%; in assay [5], 81.7%; in [6], 99.2%. The growth in [7] was 94.8%; in assay [8], 109%; in assay [9], 106%; in assay [10], 108%; in [11], 92.3%; in assay [12] it was 76.8%. Further, the growth was 116% in assay [13]; 104% in assay [14]; 109% in [15]; 87.2% in [16]; -41.2% (active) in [17]; 96.9% in assay [18].
Take `CN1CCN(CCCOc2cccc3nc(Nc4ccc(Cl)c(C(F)(F)F)c4)ccc23)CC1`: the growth in assay [1] is -49.6% (active); in assay [2], -3.73% (active); in assay [3], 20.8%; in [4], -22.7% (active); in assay [5], 14.6%; in [6], 41.5%. Moreover, the growth was -29% (active) in assay [7]; -95% (active) in [8]; -45.2% (active) in assay [9]; 44.5% in [10]; 28.3% in [11]; 28.6% in assay [12]. Besides, the growth is -66.5% (active) in assay [13]; -69.3% (active) in assay [14]; 48.9% in assay [15]; 30.8% in [16]; -24.7% (active) in [17]; -57.6% (active) in assay [18].
Regarding `Cc1cc(N(CCNc2ccnc3cc(Cl)ccc23)Cc2ccc3c(c2)OCO3)nc(N2CCCC2)n1`, the growth was 0.301% (active) in assay [1]; -46.7% (active) in [2]; 26.5% in [3]; -17.6% (active) in [4]; 36.1% in assay [5]; -96.9% (active) in [6]. Besides, the growth in assay [7] is 18.2%; in [8], -80.9% (active); in [9], -58.7% (active); in assay [19] it was -39.9% (active); in assay [10] it was 35.8%; in assay [11] it was 27.9%. Besides, the growth was -56.2% (active) in assay [12]; -43.5% (active) in assay [13]; -49.1% (active) in assay [14]; -2.25% (active) in [16]; -0.451% (active) in assay [17]; -17.7% (active) in assay [18].

(Values after PubChem BioAssay (NCI).)
